Experimental data: publication PMC7862700, “An all-to-all approach to the identification of sequence-specific readers for epigenetic DNA modifications on cytosine”

Key:
Assay in all cases: DAPPL (digital affinity profiling via proximity ligation, sequencing); 10 mM Tris-HCl pH 7.5, 50 mM NaCl, 1 mM DTT, 4% glycerol, room temperature, 30 min; GST-TFs on glutathione beads, 16-mer random dsDNA library, 0.1% formaldehyde crosslink after washing; high values mean tight binding
FEV = biological target: T1, FEV (Homo sapiens, UniProt Q99581 1-238); settings: protein: recombinant; tags: N-terminal GST; dsDNA, one strand shown
T1 sequence: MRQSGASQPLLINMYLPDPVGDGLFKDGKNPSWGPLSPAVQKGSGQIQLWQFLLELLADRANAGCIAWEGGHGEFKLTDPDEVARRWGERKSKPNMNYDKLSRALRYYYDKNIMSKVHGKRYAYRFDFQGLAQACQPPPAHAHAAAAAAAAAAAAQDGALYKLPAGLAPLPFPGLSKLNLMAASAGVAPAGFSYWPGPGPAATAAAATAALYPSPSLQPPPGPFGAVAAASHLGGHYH
Summary of the method: (§1)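 Yeast served to express human transcription factors as GST fusions, which were then captured on glutathione beads and labelled with DNA barcodes. Pooled with a tag-only sample, they were incubated with 200 nmole of a 16-mer random double-stranded DNA library for 30 min at room temperature in Tris/NaCl/DTT/glycerol buffer, washed, crosslinked with 0.1% formaldehyde, ligated by proximity, amplified by PCR and sequenced. Dividing each hexamer's read frequency for a factor by its frequency for the tag-only sample gives the binding signal.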

ETV5 = ETV5 (Homo sapiens, UniProt P41161 1-510); settings: protein: recombinant; tags: N-terminal GST; dsDNA, one strand shown
Sequence of ETV5 (P41161 whole entry): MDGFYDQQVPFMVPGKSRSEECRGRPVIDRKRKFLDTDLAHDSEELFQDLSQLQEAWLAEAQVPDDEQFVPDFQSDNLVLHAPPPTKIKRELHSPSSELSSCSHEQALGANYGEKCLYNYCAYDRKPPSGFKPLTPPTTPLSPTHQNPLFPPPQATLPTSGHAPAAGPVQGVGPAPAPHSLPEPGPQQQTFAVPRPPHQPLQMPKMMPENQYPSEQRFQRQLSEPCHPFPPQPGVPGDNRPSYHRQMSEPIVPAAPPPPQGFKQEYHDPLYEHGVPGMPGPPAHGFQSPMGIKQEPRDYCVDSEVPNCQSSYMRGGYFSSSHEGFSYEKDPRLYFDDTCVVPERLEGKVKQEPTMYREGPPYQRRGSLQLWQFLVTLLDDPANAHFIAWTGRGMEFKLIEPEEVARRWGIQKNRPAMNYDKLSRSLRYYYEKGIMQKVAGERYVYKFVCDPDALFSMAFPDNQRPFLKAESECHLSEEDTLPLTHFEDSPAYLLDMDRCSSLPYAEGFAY
Summary of the method: as §1

HSF1 = HSF1 (Homo sapiens, UniProt Q00613 1-529); settings: protein: recombinant; tags: N-terminal GST; chain copies: 3; dsDNA, one strand shown
Sequence of HSF1 (Q00613 whole entry): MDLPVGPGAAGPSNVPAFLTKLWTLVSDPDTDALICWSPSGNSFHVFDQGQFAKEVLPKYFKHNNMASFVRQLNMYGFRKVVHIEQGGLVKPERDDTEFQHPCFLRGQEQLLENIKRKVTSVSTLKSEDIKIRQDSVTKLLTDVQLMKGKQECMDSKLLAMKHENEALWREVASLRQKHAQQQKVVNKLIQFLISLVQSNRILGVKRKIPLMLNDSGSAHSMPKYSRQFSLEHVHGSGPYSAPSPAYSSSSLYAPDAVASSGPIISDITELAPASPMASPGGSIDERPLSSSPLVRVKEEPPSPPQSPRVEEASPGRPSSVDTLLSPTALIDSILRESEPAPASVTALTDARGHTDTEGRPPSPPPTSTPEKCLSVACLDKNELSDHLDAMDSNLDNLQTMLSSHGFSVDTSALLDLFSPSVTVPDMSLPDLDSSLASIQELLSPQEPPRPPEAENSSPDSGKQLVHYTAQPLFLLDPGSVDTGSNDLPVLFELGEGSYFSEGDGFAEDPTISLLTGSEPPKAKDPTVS
Summary of the method: as §1

SPIC = biological target: T2, SPIC (Homo sapiens, UniProt Q8N5J4 1-248); settings: protein: recombinant; tags: N-terminal GST; dsDNA, one strand shown
T2 sequence: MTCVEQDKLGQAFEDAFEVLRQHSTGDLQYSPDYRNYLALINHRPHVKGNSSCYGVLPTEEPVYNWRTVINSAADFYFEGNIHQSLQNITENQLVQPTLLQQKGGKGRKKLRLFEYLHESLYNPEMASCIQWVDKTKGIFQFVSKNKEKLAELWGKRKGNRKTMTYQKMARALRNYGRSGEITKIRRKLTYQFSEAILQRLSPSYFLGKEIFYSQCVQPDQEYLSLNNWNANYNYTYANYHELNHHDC
Summary of the method: as §1

ELF4 = ELF4 (Homo sapiens, UniProt Q99607 1-663); settings: protein: recombinant; tags: N-terminal GST; dsDNA, one strand shown
Sequence of ELF4 (Q99607 whole entry): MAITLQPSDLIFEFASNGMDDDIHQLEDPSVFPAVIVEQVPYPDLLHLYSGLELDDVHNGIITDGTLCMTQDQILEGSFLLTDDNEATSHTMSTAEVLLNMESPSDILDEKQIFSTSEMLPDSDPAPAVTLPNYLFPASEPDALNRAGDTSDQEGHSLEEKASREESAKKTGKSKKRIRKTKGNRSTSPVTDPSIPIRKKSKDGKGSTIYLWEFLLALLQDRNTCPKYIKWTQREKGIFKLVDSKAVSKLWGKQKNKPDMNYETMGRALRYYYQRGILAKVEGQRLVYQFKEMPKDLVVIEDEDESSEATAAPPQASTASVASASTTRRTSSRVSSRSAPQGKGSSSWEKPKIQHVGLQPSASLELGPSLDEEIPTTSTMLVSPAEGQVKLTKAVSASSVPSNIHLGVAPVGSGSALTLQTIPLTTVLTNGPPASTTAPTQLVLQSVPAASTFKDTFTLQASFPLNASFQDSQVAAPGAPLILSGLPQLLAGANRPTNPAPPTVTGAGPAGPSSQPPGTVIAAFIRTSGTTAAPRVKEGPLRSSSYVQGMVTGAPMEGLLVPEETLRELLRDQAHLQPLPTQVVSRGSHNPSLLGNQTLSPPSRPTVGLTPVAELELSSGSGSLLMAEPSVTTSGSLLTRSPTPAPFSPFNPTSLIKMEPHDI
Summary of the method: as §1

ELK4 = biological target: T3, ELK4 (Homo sapiens, UniProt P28324-2 1-405); settings: protein: recombinant; tags: N-terminal GST; dsDNA, one strand shown
T3 sequence: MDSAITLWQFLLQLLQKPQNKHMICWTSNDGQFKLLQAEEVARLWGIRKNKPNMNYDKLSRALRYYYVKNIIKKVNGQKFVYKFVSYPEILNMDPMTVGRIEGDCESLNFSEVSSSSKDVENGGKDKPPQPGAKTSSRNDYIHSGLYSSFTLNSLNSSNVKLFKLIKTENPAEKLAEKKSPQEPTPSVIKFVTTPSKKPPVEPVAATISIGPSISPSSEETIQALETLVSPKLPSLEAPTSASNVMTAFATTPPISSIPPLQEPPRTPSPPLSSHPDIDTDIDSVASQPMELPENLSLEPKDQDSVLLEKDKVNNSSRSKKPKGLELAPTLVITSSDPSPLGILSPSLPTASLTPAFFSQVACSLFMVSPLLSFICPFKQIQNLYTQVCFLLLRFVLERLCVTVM
Summary of the method: as §1

ETV2 = biological target: T4, ETV2 (Homo sapiens, UniProt O00321 1-342); settings: protein: recombinant; tags: N-terminal GST; dsDNA, one strand shown
T4 sequence: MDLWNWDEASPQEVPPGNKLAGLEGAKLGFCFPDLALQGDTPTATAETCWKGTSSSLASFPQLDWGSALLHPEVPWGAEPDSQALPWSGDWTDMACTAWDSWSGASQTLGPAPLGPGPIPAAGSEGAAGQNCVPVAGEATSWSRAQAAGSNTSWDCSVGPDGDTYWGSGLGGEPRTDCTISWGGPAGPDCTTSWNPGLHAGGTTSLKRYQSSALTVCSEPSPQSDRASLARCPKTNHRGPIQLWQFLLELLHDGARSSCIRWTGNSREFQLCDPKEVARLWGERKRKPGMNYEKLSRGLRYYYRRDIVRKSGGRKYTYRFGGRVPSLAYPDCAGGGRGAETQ
Summary of the method: as §1

ELF3 = biological target: T5, ELF3 (Homo sapiens, UniProt P78545 1-371); settings: protein: recombinant; tags: N-terminal GST; dsDNA, one strand shown
T5 sequence: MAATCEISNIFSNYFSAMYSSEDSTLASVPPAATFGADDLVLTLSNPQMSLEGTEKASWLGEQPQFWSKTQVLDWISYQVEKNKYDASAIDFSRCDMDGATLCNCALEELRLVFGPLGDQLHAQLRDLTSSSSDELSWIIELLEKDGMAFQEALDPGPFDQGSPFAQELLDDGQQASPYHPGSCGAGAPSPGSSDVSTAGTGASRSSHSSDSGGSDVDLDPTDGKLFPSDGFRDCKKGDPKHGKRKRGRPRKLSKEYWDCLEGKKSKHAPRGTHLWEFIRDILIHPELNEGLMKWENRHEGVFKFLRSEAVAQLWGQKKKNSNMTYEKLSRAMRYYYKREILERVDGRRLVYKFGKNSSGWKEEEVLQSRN
Summary of the method: as §1

CRX = CRX (Homo sapiens, UniProt O43186 1-299); settings: protein: recombinant; tags: N-terminal GST; dsDNA, one strand shown
Sequence of CRX (O43186 whole entry): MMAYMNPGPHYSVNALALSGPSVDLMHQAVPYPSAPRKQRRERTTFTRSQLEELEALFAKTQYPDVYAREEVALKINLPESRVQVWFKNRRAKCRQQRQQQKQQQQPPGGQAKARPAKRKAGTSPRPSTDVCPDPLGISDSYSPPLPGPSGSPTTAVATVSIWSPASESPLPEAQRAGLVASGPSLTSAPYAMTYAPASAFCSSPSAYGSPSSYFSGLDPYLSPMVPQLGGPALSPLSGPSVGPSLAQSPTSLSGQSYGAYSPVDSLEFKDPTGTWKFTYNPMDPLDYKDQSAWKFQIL
Summary of the method: as §1

ETV1 = ETV1 (Homo sapiens, UniProt P50549 1-477); settings: protein: recombinant; tags: N-terminal GST; dsDNA, one strand shown
Sequence of ETV1 (P50549 whole entry): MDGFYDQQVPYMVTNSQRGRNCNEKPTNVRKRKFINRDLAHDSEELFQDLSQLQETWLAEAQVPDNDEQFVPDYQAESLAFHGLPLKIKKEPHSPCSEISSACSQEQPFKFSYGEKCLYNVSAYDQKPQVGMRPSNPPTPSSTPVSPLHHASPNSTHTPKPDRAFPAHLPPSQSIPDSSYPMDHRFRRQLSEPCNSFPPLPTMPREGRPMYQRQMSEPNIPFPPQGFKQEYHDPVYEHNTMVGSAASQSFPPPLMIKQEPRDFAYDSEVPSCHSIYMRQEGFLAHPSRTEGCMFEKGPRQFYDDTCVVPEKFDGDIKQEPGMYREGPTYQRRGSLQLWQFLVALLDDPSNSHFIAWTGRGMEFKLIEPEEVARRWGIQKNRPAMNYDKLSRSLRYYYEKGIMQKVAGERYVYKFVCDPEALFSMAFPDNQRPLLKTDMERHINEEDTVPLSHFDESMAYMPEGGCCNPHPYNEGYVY
Summary of the method: as §1

ERF = biological target: T6, ERF (Homo sapiens, UniProt P50548 1-548); settings: protein: recombinant; tags: N-terminal GST; dsDNA, one strand shown
T6 sequence: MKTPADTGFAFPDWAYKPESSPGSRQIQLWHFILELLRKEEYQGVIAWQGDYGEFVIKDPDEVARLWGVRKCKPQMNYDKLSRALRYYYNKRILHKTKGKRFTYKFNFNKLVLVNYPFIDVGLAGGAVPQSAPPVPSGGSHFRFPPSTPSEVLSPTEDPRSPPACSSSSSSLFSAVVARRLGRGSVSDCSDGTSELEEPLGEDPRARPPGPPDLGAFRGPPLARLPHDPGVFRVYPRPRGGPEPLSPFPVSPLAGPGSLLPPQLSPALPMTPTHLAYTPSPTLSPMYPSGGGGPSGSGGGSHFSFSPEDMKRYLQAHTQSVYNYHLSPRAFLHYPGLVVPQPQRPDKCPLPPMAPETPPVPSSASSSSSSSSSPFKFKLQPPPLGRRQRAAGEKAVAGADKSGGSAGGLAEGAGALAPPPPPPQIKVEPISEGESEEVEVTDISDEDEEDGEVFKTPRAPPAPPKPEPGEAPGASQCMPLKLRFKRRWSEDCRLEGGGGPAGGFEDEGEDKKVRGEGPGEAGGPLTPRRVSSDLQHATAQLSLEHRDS
Summary of the method: as §1

ETV3L = biological target: T7, ETV3L (Homo sapiens, UniProt Q6ZN32 1-361); settings: protein: recombinant; tags: N-terminal GST; dsDNA, one strand shown
T7 sequence: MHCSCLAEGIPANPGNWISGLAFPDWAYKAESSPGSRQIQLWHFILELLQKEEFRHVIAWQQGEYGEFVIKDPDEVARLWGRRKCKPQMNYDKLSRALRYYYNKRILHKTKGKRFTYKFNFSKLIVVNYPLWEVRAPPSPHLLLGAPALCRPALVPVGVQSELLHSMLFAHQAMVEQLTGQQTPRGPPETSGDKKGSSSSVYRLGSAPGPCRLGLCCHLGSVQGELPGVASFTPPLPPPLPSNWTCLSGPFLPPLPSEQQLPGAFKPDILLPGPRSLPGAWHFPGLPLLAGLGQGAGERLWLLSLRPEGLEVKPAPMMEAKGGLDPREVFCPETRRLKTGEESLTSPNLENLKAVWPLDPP
Summary of the method: as §1

ETS2 = biological target: T8, ETS2 (Homo sapiens, UniProt P15036 1-469); settings: protein: recombinant; tags: N-terminal GST; dsDNA, one strand shown
T8 sequence: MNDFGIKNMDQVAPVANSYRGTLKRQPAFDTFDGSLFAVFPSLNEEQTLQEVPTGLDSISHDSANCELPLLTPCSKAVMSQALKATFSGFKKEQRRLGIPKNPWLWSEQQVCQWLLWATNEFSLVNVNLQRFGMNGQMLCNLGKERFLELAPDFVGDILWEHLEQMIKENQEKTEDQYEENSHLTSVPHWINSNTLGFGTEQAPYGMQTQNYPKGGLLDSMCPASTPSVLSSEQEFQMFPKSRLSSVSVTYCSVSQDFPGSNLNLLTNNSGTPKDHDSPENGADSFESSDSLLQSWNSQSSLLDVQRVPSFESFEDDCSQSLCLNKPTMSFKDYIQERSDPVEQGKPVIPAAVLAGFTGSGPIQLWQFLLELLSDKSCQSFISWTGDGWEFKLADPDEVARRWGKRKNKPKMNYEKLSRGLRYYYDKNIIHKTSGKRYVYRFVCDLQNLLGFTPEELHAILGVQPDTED
Summary of the method: as §1

SPDEF = biological target: T9, SPDEF (Homo sapiens, UniProt O95238 1-335); settings: protein: recombinant; tags: N-terminal GST; dsDNA, one strand shown
T9 sequence: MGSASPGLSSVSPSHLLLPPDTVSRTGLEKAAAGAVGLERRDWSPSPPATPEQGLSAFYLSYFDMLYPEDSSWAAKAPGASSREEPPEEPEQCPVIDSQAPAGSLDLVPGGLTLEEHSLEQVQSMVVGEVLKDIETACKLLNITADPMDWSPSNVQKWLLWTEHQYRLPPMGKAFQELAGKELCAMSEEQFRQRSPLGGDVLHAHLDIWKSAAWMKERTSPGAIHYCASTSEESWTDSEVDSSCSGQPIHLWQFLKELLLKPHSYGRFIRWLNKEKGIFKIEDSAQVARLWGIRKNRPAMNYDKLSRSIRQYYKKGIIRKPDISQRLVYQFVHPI
Summary of the method: as §1

ETV7 = biological target: T10, ETV7 (Homo sapiens, UniProt Q9Y603 1-341); settings: protein: recombinant; tags: N-terminal GST; dsDNA, one strand shown
T10 sequence: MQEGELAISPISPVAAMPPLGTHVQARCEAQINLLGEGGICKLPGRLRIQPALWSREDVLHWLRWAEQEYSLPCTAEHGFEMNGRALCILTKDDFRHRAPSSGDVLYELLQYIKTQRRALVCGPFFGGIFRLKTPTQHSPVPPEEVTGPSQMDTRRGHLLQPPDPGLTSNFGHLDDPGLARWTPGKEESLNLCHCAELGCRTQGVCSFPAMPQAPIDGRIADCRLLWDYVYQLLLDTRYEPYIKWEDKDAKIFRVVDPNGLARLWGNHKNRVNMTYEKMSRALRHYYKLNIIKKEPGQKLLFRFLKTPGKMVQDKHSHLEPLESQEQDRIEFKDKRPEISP
Summary of the method: as §1

ELF5 = biological target: T11, ELF5 (Homo sapiens, UniProt Q9UKW6-2 1-255); settings: protein: recombinant; tags: N-terminal GST; dsDNA, one strand shown
T11 sequence: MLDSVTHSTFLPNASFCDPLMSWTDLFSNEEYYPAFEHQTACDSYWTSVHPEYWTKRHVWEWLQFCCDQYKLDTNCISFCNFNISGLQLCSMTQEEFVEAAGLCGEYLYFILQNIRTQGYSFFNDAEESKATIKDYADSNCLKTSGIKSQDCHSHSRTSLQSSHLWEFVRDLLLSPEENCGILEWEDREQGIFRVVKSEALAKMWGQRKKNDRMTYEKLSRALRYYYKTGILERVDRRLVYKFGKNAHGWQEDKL
Summary of the method: as §1

ETV3 = biological target: T12, ETV3 (Homo sapiens, UniProt P41162-2 1-143); settings: protein: recombinant; tags: N-terminal GST; dsDNA, one strand shown
T12 sequence: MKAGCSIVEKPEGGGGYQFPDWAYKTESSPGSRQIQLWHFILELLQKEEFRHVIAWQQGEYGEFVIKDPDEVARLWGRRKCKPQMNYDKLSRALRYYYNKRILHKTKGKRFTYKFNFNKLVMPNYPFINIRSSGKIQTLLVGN
Summary of the method: as §1

ETV6 = ETV6 (Homo sapiens, UniProt P41212 1-452); settings: protein: recombinant; tags: N-terminal GST; dsDNA, one strand shown
Sequence of ETV6 (P41212 whole entry): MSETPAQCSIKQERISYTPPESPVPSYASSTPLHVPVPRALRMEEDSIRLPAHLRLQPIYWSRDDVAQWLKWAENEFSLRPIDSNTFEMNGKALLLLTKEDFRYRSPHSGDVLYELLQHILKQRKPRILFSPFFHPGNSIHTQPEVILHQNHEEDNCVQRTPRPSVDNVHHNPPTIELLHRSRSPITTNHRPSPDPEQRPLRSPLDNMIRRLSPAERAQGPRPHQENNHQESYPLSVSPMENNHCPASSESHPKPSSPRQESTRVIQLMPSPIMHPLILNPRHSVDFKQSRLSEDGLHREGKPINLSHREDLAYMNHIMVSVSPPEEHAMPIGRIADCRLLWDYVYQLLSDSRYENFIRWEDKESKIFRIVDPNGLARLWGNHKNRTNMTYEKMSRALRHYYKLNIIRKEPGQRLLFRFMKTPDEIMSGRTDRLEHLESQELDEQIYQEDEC
Summary of the method: as §1

Sequence: CGTCTC
- binding signal (FEV): 1.46 fold enrichment (6-mer frequency, TF over GST control)
- binding signal (ETV5): 1.46 fold enrichment (6-mer frequency, TF over GST control)
- binding signal (HSF1): 1.42 fold enrichment (6-mer frequency, TF over GST control)
- binding signal (SPIC): 1.47 fold enrichment (6-mer frequency, TF over GST control)
- binding signal (ELF4): 1.55 fold enrichment (6-mer frequency, TF over GST control)
- binding signal (ELK4): 1.49 fold enrichment (6-mer frequency, TF over GST control)
- binding signal (ETV2): 1.27 fold enrichment (6-mer frequency, TF over GST control)
- binding signal (ELF3): 1.46 fold enrichment (6-mer frequency, TF over GST control)
- binding signal (CRX): 1.18 fold enrichment (6-mer frequency, TF over GST control)
- binding signal (ETV1): 1.43 fold enrichment (6-mer frequency, TF over GST control)
- binding signal (ERF): 1.49 fold enrichment (6-mer frequency, TF over GST control)
- binding signal (ETV3L): 1.71 fold enrichment (6-mer frequency, TF over GST control)
- binding signal (ETS2): 1.58 fold enrichment (6-mer frequency, TF over GST control)
- binding signal (SPDEF): 1.35 fold enrichment (6-mer frequency, TF over GST control)
- binding signal (ETV7): 1.44 fold enrichment (6-mer frequency, TF over GST control)
- binding signal (ELF5): 1.38 fold enrichment (6-mer frequency, TF over GST control)
- binding signal (ETV3): 1.48 fold enrichment (6-mer frequency, TF over GST control)
- binding signal (ETV6): 1.46 fold enrichment (6-mer frequency, TF over GST control)
